Reference: PubChem BioAssay AID1159580 (chemical genetic matrix, 2015)
The campaign covered roughly 5,500 compounds. About 2,000 (36%) were called active. About 18% were inconclusive and are not listed. This is one part of the list. A number with no mark means an inactive call. Cut-off read from the data, not from the text of the source: active = normalized growth mostly below about 0.91 (no sharp cut-off); inconclusive = no clear call, values can overlap the other calls; inactive = mostly above about 0.92.

Experiment: chemical genetic growth profiling, strain panel (AID 1159580);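 note: tested at 20 µM; growth read once vehicle control cultures reached saturation at 30 °C; 1 = growth at the plate median or of vehicle wells; lower values mean less growth of the strain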
Conditions: S. cerevisiae deletion strains, growth OD

N#Cc1c2ccccc2nc2ccccc12
normalized growth (locus YAR019C, strain CDC15, hits give low values): 0.818 (active)
normalized growth (locus YBL105C, strain PKC1, hits give low values): 0.834 (active)
normalized growth (locus YBR135W, strain CKS1, hits give low values): 0.808 (active)
normalized growth (locus YBR136W, strain MEC1, hits give low values): 0.827 (active)
normalized growth (locus YBR160W, strain CDC28, hits give low values): 0.823 (active)
normalized growth (locus YDL017W, strain CDC7, hits give low values): 0.834 (active)
normalized growth (locus YDL028C, strain MPS1, hits give low values): 0.825 (active)
normalized growth (locus YDL101C, strain DUN1, hits give low values): 0.832 (active)
normalized growth (locus YDL108W, strain KIN28, hits give low values): 0.826 (active)
normalized growth (locus YDL132W, strain cdc53, hits give low values): 0.885
normalized growth (locus YDL214C, strain PRR2, hits give low values): 0.743
normalized growth (locus YDR052C, strain DBF4, hits give low values): 0.829 (active)
normalized growth (locus YDR054C, strain cdc34, hits give low values): 0.781 (active)
normalized growth (locus YDR226W, strain ADK1, hits give low values): 0.825 (active)
normalized growth (locus YDR477W, strain SNF1, hits give low values): 0.678 (active)
normalized growth (locus YER123W, strain YCK3, hits give low values): 0.678
normalized growth (locus YER133W, strain GLC7, hits give low values): 0.717 (active)
normalized growth (locus YFL009W, strain cdc4, hits give low values): 0.813 (active)
normalized growth (locus YFL029C, strain CAK1, hits give low values): 0.813 (active)
normalized growth (locus YFR003C, strain YPI1, hits give low values): 0.831 (active)
normalized growth (locus YFR019W, strain FAB1, hits give low values): 0.844
normalized growth (locus YFR028C, strain CDC14, hits give low values): 0.832 (active)
normalized growth (locus YGR040W, strain KSS1, hits give low values): 0.716
normalized growth (locus YGR052W, strain FMP48, hits give low values): 0.736
normalized growth (locus YGR092W, strain DBF2, hits give low values): 0.196 (active)
normalized growth (locus YHR030C, strain SLT2, hits give low values): 0.693 (active)
normalized growth (locus YHR079C, strain IRE1, hits give low values): 0.599
normalized growth (locus YHR082C, strain KSP1, hits give low values): 0.72
normalized growth (locus YHR205W, strain SCH9, hits give low values): 0.807
normalized growth (locus YIL147C, strain SLN1, hits give low values): 0.822 (active)
normalized growth (locus YJL095W, strain BCK1, hits give low values): 0.561
normalized growth (locus YJL128C, strain PBS2, hits give low values): 0.87
normalized growth (locus YJL157C, strain FAR1, hits give low values): 0.675 (active)
normalized growth (locus YJR016C, strain ILV3, hits give low values): 0.816 (active)
normalized growth (locus YJR066W, strain TOR1 (second series), hits give low values): 0.728
normalized growth (locus YJR066W, strain TOR1, hits give low values): 0.615
normalized growth (locus YKL048C, strain ELM1, hits give low values): 0.746 (active)
normalized growth (locus YKL067W, strain YNK1, hits give low values): 0.744
normalized growth (locus YKL101W, strain HSL1, hits give low values): 0.761
normalized growth (locus YKL193C, strain SDS22, hits give low values): 0.803 (active)
normalized growth (locus YKL203C, strain TOR2, hits give low values): 0.693 (active)
normalized growth (locus YLR113W, strain HOG1, hits give low values): 0.638 (active)
normalized growth (locus YLR133W, strain CKI1, hits give low values): 0.737
normalized growth (locus YLR403W, strain SFP1, hits give low values): 0.605 (active)
normalized growth (locus YML070W, strain DAK1, hits give low values): 0.726
normalized growth (locus YMR001C, strain CDC5, hits give low values): 0.818 (active)
normalized growth (locus YMR205C, strain PFK2 (second series), hits give low values): 0.761
normalized growth (locus YMR277W, strain FCP1, hits give low values): 0.817 (active)
normalized growth (locus YNL006W, strain LST8, hits give low values): 0.829 (active)
normalized growth (locus YNL020C, strain ARK1, hits give low values): 0.717
normalized growth (locus YNL161W, strain CBK1, hits give low values): 0.823 (active)
normalized growth (locus YNL183C, strain NPR1, hits give low values): 0.584
normalized growth (locus YNL207W, strain RIO2, hits give low values): 0.822 (active)
normalized growth (locus YNL222W, strain SSU72, hits give low values): 0.825 (active)
normalized growth (locus YNL307C, strain MCK1 (second series), hits give low values): 0.649
normalized growth (locus YOL078W, strain AVO1, hits give low values): 0.803 (active)
normalized growth (locus YOL136C, strain PFK27, hits give low values): 0.742
normalized growth (locus YOR061W, strain CKA2, hits give low values): 0.677 (active)
normalized growth (locus YOR119C, strain RIO1, hits give low values): 0.749
normalized growth (locus YOR231W, strain MKK1, hits give low values): 0.587
normalized growth (locus YOR329C, strain SCD5, hits give low values): 0.829 (active)
normalized growth (locus YPL031C, strain PHO85, hits give low values): 0.616 (active)
normalized growth (locus YPL153C, strain RAD53, hits give low values): 0.659 (active)
normalized growth (locus YPL204W, strain HRR25, hits give low values): 0.693
normalized growth (locus YPL209C, strain IPL1, hits give low values): 0.833 (active)
normalized growth (locus YPL256C, strain CLN2, hits give low values): 0.708 (active)
normalized growth (locus YPR025C, strain CCL1, hits give low values): 0.82 (active)
normalized growth (locus YPR106W, strain ISR1, hits give low values): 0.862 (active)
normalized growth (locus YPR111W, strain DBF20, hits give low values): 0.843 (active)
normalized growth (strain NNK1, hits give low values): 0.846 (active)
normalized growth (strain TSCII, hits give low values): 0.811 (active)
